# TEAD-YAP inh: TEAD-YAP interaction inhibition | 640,000 tested, 1.4% active | AID 1259422 | inhibition, % at 9.12 µM | HEK-TIYL cells, TEAD-Gal4/YAP UAS-luciferase luminescence; in the data active means inhibition above about 32%;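 further: 0% = median of test compound wells and 100% = reference inhibitor wells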
# FBW7 activator: human FBW7 E3 ligase activation, primary screen. AlphaScreen FBW7–phospho-cyclin E peptide binding, activator screen. normalized activity (activation), % at 26.1 µM. Q969H0. 650,000 tested, 0.13% active; in the data active means normalized activity above about 1.9%;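 further: purified mutant Fbw7 with reduced substrate affinity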
# GPR151 ag: activates the human receptor GPR151 | PathHunter beta-arrestin GPR151 cells, luminescence | activation, % at 11.2 µM | 650,000 tested, 1% active | AID 1508602; in the data active means activation above about 4.9%;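 further: 0% = median of compound wells and 100% = cells with positive control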
# Target sequence (Q8TDV0 whole entry, looked up): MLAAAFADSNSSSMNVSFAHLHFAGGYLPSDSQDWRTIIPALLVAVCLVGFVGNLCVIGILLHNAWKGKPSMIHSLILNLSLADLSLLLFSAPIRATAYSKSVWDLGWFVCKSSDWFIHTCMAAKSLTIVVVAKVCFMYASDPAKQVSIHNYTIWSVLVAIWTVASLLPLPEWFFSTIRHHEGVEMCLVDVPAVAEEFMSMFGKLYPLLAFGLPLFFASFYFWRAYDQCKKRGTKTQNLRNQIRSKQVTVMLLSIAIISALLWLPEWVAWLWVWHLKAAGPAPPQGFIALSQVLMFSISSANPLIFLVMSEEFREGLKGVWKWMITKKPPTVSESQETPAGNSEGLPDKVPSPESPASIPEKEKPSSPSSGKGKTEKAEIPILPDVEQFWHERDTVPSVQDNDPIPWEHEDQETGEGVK
# MITF primary: human MITF inhibition, primary screen; O75030; AlphaScreen MITF homodimerization, bead proximity signal; inhibition, % at 2.6 µM; 650,000 tested, 0.91% active; AID 1259374; in the data active means inhibition above about 50%;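 further: 0% = vehicle wells with protein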
# The depositor's hits bear a star; nt = no result shown. Sampled rows, rich in hits. Any-hit rate of the full collection: about 3.5%.
SMILES,TEAD-YAP inh,FBW7 activator,GPR151 ag,MITF primary
CCOC(=O)c1c(C)n(-c2ccc(I)cc2)c2ccc(O)cc12,-10,0,1,10
CN1CCN(c2ccnc3c(-c4ccccc4F)cnn23)CC1,67*,0,1,-12
COC(=O)c1cc(S(=O)(=O)NCCc2ccccc2)c[nH]1,10,1,1,14
Cc1ccc(C)c(Nc2ccc([N+](=O)[O-])c3nonc23)c1,8,0,-1,17
N#Cc1ccccc1NC(=O)CSc1nnc(-c2ccccc2)o1,-14,0,2,6
Cc1ccc(Nc2nc3nonc3nc2Nc2ccc(O)cc2)cc1C,-34,0,1,10
CCCCCCNC(=O)c1ccc2c(c1)ncn2-c1cc(C)cc(C)c1,6,0,0,-4
CC(C)NCCCOc1ccc(Cl)cc1Br,32*,0,-1,14
Cc1ccnc(NC(c2ccc(O)cc2)c2ccc3cccnc3c2O)c1 (stereo not given),-5,-1,0,27
CCOc1ccc2ccccc2c1/C=C1/SC(=O)N(CC(=O)OC)C1=O,42*,0,-1,12
CCOc1ccc2nc(-c3ccc(N)cc3)sc2c1,35*,0,-1,5
O=C1/C(=C/c2ccco2)SC(=S)N1NS(=O)(=O)c1ccccc1,8,0,2,60*
CC(=O)N1CCc2c(sc(NC(=O)c3ccc4c(c3)OCCO4)c2C#N)C1,40*,0,2,-5
Cc1cc2c(cc1C)C(c1cccc(Cl)c1)CC(=O)N2 (stereo not given),37*,0,0,-11
COc1ccc(-c2nc(N)c3ncn(-c4ccccc4)c3n2)cc1,1,0,-1,-6
N#Cc1c2ccc([N+](=O)[O-])cc2[n+]([O-])n1-c1ccccc1,-25,0,1,-3
Cc1ccc(NC(=O)N2CCCC2C(=O)Nc2ccccc2C)cc1 (stereo not given),0,6.3*,0,0
Cc1ccc(C(=O)Nc2ncc([N+](=O)[O-])s2)cc1,82*,0,-11,7
O=C1N[C@@H](Cc2ccccc2)C(=O)N2CCN(CC3CC3)C[C@H]12,4,1,1,17
O=C(Nc1ccc(N2CCOCC2)cc1)c1cccc2nccnc12,-21,0,0,10
CCOc1ccc(NC(=O)c2ccc(F)c(S(=O)(=O)N3CCCc4ccccc43)c2)cc1,43*,1,0,15
Cc1ccc2cc(C#N)c(N3CCCN(C(=O)c4ccco4)CC3)nc2c1C,4,0,-1,4
Cc1cc(N2CCCC2)nc(Nc2ccc(NS(=O)(=O)c3ccc(F)cc3)cc2)n1,57*,0,0,0
O=C(Cn1nnc(-c2ccc3c(c2)OCO3)n1)Nc1ccccc1Cl,7,0,0,16
CCOC(=O)c1c(C)oc2ccc(NS(=O)(=O)c3ccc(OC)cc3)cc12,42*,0,4,4
SMILES,TEAD-YAP inh,FBW7 activator,GPR151 ag,MITF primary
c1cn(Cc2ccc(Nc3nccc(-c4cncc(N5CCOCC5)c4)n3)cc2)cn1,68*,0,0,3
CC(C)n1cnc2c(NCc3nc4ccccc4[nH]3)nc(Nc3ccc(C(F)(F)F)cc3)nc21,56*,0,0,-16
Nn1c(SCC(=O)NC2CCCc3ccccc32)nnc1C(F)(F)F (stereo not given),34*,0,1,9
Cc1cnc(N2CCOCC2)nc1Nc1ccc(N2CCOCC2)cc1,5,0,-1,15
COC(=O)c1cc2c(C(F)(F)F)cc(N3CCCCC3)nc2s1,-6,0,1,7
Cc1c2oc3c(C)ccc(C(=O)N[C@@H]4C(=O)N[C@H](C(C)C)C(=O)N5CCC[C@H]5C(=O)N(C)CC(=O)N(C)[C@@H](C(C)C)C(=O)O[C@@H]4C)c3nc-2c(C(=O)N[C@@H]2C(=O)N[C@H](C(C)C)C(=O)N3CCC[C@H]3C(=O)N(C)CC(=O)N(C)[C@@H](C(C)C)C(=O)O[C@@H]2C)c(N)c1=O,96*,0,0,5
COC(=O)c1ccc(Nc2cc(C)nc3ccc(Cl)cc23)cc1,49*,0,1,13
Cc1cc([N+](=O)[O-])ccc1-c1ccc(/C=C2/C(=O)NC(=O)N(Cc3ccco3)C2=O)o1,-3,0,-2,68*
c1ccc(Nc2nc(Nc3ccc4ncccc4c3)nc3c2ncn3-c2ccsc2)cc1,57*,0,3,10
